# Reference: PubChem BioAssay (NCI)
# Compounds without any hit were thinned out: in the full panel of roughly 83,000, 20% have a hit.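 Activity criterion: percent growth below 10, measured after cells in 96-well plates were exposed to a single compound concentration for 48 hours.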 Values without a mark were called inactive. Calls of active or inactive are those of the source.
# Test system: SK-MEL-5 melanoma
# Experiment: NCI-60 one-dose screen, 48 h (100 = growth as untreated, 0 = no growth, -100 = all killed)
# Details: 10 µM unless noted
row,SMILES,growth
1,O=C1/C(=C/c2ccc(O)cc2)COc2ccc(-c3ccccc3)cc21,81.7%
2,CC(=O)N1N=C(c2cccc(Nc3ccncc3)c2)CC1c1ccc2c(c1)OCO2 (stereo not given),81.6%
3,Clc1nc(Cl)c2ncn(CCOCCn3cnc4c(Cl)nc(Cl)nc43)c2n1,-91.5% (active)
4,COc1ccc(/C=C2\COc3ccc(-c4ccccc4)cc3C2=O)cc1O,32.3%
5,Cc1c2c(cc[n+]1Cc1ccccc1)c1ccc(OCC3CCCCC3)cc1n2CC1CCCCC1,-100% (active)
6,CN1C(=O)N(C)[C@H]2NC(NN)=N[C@H]21,101%
7,O=C(Nc1cccc(Cl)c1)Oc1c(Br)c(Br)c(Br)c(Br)c1Br,75.2%
8,NC(=O)c1ncn(C2OC(CO)C(O)C2O)n1 (stereo not given),99.1%
9,COc1cc(/C=C/C(=O)c2c(C)oc3nc[nH]c(=O)c23)ccc1O,101%
10,COc1cc(NCCCN(CC(C)C)CC(C)C)c2ncccc2c1,97%
11,O=[N+]([O-])c1cccc(-c2nc(-c3ccc(Cl)cc3Cl)cn2-c2ccccc2)c1,71.4%
12,O=C(N/N=C/c1ccc(F)cc1)c1ccccc1Nc1cccc(C(F)(F)F)c1,109%
13,COc1ccc(Cn2nc(-c3cc(OC)c(OC)c(OC)c3)c3c2CCc2cnoc2-3)cc1OC,38.7%
14,Fc1ccc(C2CC(c3cccc(Nc4ccncc4)c3)=NN2c2ccccc2)cc1 (stereo not given),76.4%
15,CCn1cc(C2NC(=O)c3ccccc3N2)c2cccc(C)c21 (stereo not given),16.8%
16,Cc1nc2sc(C(=O)Nc3ccccc3)c(N)c2cc1C(=O)c1ccc(C(F)(F)F)cc1,98.1%
17,CC(=O)c1c(C)[nH]c(-c2nc3ccc(N4CCN(C)CC4)cc3[nH]2)c1-c1ccccc1,11.8%
18,CCC1(CC)NC(=O)c2c(c3ccc(Cl)c(Cl)c3n2C)C1C#N (stereo not given),89.9%

row,SMILES,growth
1,O=C(Nc1ccc(F)cc1)c1c(NC(=O)C(F)(F)F)sc2c1CCCCC2,-55.6% (active)
2,O=C(NCCN1CCOCC1)OCc1nc2nc(Cl)nc(N3CCOCC3)c2[nH]1,-29.7% (active)
3,CC(C)[N+](C)(CCOC(COc1ccccc1)COc1ccccc1)C(C)C,86.8%
4,COc1ccc(C(=O)c2cc3c(N)c(C(=O)Nc4cccc(Cl)c4C)sc3nc2C)cc1,-23.8% (active)
5,COc1ccccc1/C=C1\Oc2cc(OCCCN3CCCC3)ccc2C1=O,79.8%
6,CCc1nc(C)cn1C(=O)OCc1nc2nc(Cl)nc(N3CCOCC3)c2[nH]1,-35.8% (active)
7,COc1ccc(Cl)cc1NC(=O)c1c(NC(=O)C(F)(F)C(F)(F)F)sc2c1CCCCC2,-58.3% (active)
8,COc1ccccc1/C=C1\COc2ccc(-c3ccccc3)cc2C1=O,27.5%
9,O=C(O)CCCCCCCCCCCCCCC(=O)O,103%
10,NC(=O)C1(N2CCCCC2)CCN(CCCC(=O)c2ccc(F)cc2)CC1,4.4% (active)
11,CCN1C(=O)/C(=c2\sc3n(c2=O)NC2C(N=3)N(CC)C(=O)N2CC)c2ccccc21 (stereo not given),30.9%
12,CCCCCCCCCCCCCCCC(=O)OC[C@@]1(O)C[C@@]23CC[C@@H]4C(C)(C)[C@H](O)CC[C@@]4(C)[C@@H]2CC[C@H]1C3,102%
13,CCOC(=O)c1ccc(Nc2ccnc(SCC(=O)c3ccc(C#N)cc3)n2)cc1,37.5%
14,O=S(=O)(c1cccc(NC2=Nc3cccc4cccc2c34)c1)N1CCCC1,44.7%
15,CCN(CC)CCOC(COc1cc(C)cc(C)c1)COc1cc(C)cc(C)c1,-88.5% (active)
16,COc1ccc(Nn2c(SCC(=O)Nc3nc(-c4ccc(Cl)cc4)cs3)nc(C)c2C)cc1,-21.5% (active)
17,CC1=CC2(C)/C=C(C)/C=C\CC(O)/C=C3/C=CC(=C4C(=O)OC2(CC1C)C4=O)OC3 (stereo not given),56.7%
